# TDP1 cell CPT – qHTS for Inhibitors of human tyrosyl-DNA phosphodiesterase 1 (TDP1): qHTS in cells in presence of CPT; AID 686979, 2013; chicken DT40 Tdp1-/-;hTDP1 cells + 20 nM CPT, ATP luminescence, 48 h; 12% of 420,000 active; Potency, µM (titrated, usually from 46.2 µM), inactives show at the highest dose activity change, negative = growth inhibition, actives largely listed as inhibitors; note: potency is the fitted concentration of half-maximal effect; % is set by controls: 0 for no effect and ±100 for the full control effect; nearly all actives have a fitted effect of over 55% in size
#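 Cell growth measured by CellTiter-Glo luminescence after a minimum 48 h, 37 C compound exposure with 20 nM CPT in Tdp1-knockout DT40 cells stably expressing hTDP1, seeded 400/well; qHTS titration format.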
# DT40 TDP1 no CPT – qHTS for Inhibitors of human tyrosyl-DNA phosphodiesterase 1 (TDP1): qHTS in cells in absence of CPT. DT40 Tdp1-/- hTDP1 cells, no CPT, ATP luminescence, 48 h. Potency, µM (highest dose often 46.2 µM), inactives show at the top dose activity change, negative = growth inhibition, usual class: inhibitors. 15% of 420,000 active; note: potency is the fitted concentration of half-maximal effect; % is set by controls: 0 for no effect and ±100 for the full control effect; nearly all actives have a fitted effect of over 55% in size
#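 Luminescent ATP content (CellTiter-Glo) served as the growth readout. Knockout chicken DT40 cells expressing human TDP1 were exposed to compounds without camptothecin for a minimum 48 hr at 37 °C.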
# TDP1 inh – qHTS Assay for Inhibitors of Tyrosyl-DNA Phosphodiesterase (TDP1) | Tyrosyl-DNA phosphodiesterase 1 (Homo sapiens), Q9NUW8 | recombinant TDP1, AlphaScreen DNA substrate cleavage | Potency, µM (highest dose often 130 µM), for the others: at the highest dose activity change, negative = inhibition, hits mostly inhibitors | 0.28% of 350,000 active; note: potency is the fitted concentration of half-maximal effect; % is set by controls: 0 for no effect and ±100 for the full control effect; nearly all actives have a fitted effect of over 40% in size
# Target sequence (Q9NUW8 whole entry, looked up): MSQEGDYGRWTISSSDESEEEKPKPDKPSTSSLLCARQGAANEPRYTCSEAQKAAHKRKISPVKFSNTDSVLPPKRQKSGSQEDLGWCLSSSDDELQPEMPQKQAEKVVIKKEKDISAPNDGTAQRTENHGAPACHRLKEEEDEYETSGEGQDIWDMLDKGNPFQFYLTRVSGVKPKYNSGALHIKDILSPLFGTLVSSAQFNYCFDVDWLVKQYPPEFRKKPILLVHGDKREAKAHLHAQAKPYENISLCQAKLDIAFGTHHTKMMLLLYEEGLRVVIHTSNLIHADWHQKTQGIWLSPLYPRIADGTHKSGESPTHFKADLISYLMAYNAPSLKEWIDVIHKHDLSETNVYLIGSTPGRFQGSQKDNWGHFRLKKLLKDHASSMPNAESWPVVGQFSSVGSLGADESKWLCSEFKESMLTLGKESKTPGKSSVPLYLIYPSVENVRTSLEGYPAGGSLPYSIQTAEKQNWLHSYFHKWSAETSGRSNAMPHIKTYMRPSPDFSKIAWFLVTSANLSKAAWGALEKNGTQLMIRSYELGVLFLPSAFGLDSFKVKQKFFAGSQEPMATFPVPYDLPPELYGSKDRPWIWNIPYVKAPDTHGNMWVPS
#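 Recombinant human Tdp1 (E. coli-expressed, 1 nM final) preincubated with compounds 15 min at room temperature, then 5'-biotin/3'-phosphotyrosine-FITC DNA substrate (15 nM final) added for 5 min. AlphaScreen beads (10 ug/ml final) added 10 min; cleavage lowers signal.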
# miR-21 act – qHTS Assay for Modulators of miRNAs and/orActivators of miR-21; Potency, µM (series often up to 38.3 µM), inactives show at the highest dose activity change, positive = activation, usual class: activators; HeLa miR-21 FLuc reporter, luciferase, 48 h; AID 2288, 2010; 340,000 tested, under 10 active;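 note: % of control where 0% means no effect; miR-21 action dims this reporter so a rising signal means less miR-21 action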
#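 HeLa cells endogenously expressing miR-21, stably carrying CMV-driven firefly luciferase with a downstream miR-21 binding site, 2000 cells/well. Titrations up to approximately 40 uM, 48 hours; luciferase luminescence read.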
# uPA generation – qHTS for Inhibitors of Cell Surface uPA Generation; cell surface uPA generation assay, qHTS; Potency, µM (series often up to 38.3 µM), for inactives: at the highest dose activity change, negative = inhibition, usual class: inhibitors; 0.31% of 330,000 active; active = well fitted inhibition curve with a large enough effect; inconclusive = small, poorly fitted or top-dose-only effect; inactive = no such curve, though single readings can be large or run the other way; tested in mouse RAW 264.7 cells; note: potency is the fitted concentration of half-maximal effect; % is set by controls: 0 for no effect and ±100 for the full control effect; nearly all actives have a fitted effect of over 55% in size
# Numbers without * were called inactive; u = inconclusive; x = no result given; [ ] = dose if it differs, or a comment. In the library only some 16% were active in any assay of this set; here they are far more common. Unless noted, calls come from the whole dose curve; as a rule, active = well fitted curve in the direction sought with a large enough effect; inconclusive = small, poorly fitted or top-dose-only effect, or another doubt; inactive = no such curve, though single readings can be large; an effect the other way counts as inactive or inconclusive.
SMILES,TDP1 cell CPT,DT40 TDP1 no CPT,TDP1 inh,miR-21 act,uPA generation
C=C1CC2COC(=O)C2(Cc2ccc3ccccc3c2)C1 (configuration not stated),x,x,0%,x,x
COc1cccc(CNCCSc2nnnn2C)c1OCc1ccccc1F,u,u,5%,-1%,x
COc1cccc(C(=O)Nc2ccc(C(=O)c3ccccc3)cc2)c1,-19%,16µM*,x,6%,7%
COc1ccc(Cl)cc1NS(=O)(=O)c1cc(-c2cc(C)no2)ccc1C,6.5µM*,7.3µM*,0%,22%,x
O=C(Nc1cccc(NC(=O)c2cccc(F)c2)n1)c1cccc(F)c1,u,21µM*,x,-19%,-2%
C=CCN1C=C2C(=O)C(C)(OC(=O)C3CCCC3)C(=O)C(c3ccccc3)=C2C=C1CCCC(=O)OC (configuration not stated),-15%,-18%,7%[21 µM],-1%,-1%
CC(=O)c1c(C)[nH]c(C(=O)OC(C)C(=O)Nc2ccc(C)c(S(=O)(=O)N3CCOCC3)c2)c1C (configuration not stated),23µM*,29µM*,4%,x,-13%
C=C1C=C(C(F)F)n2ncc(C(=O)NCc3ccc(OC)cc3)c2N1,11µM*,u,x,x,x
CCCCN(CC)C(=O)C1CCCN(c2ncnc3c2nc2n3CCCCC2)C1 (configuration not stated),u,21µM*,2%,-11%,x
O=c1c2ccccc2ncn1-c1ccc(Cl)cc1,2%,u,0%,-38%,-3%
COC(=O)c1ccc2c(=O)n(C3CCCCC3)c(SCC#N)nc2c1,12µM*,23µM*,2%,4%,-2%
O=C(CCCCCn1c(=O)c2sccc2n(CC(=O)Nc2ccccc2F)c1=O)NCc1ccc2c(c1)OCO2,u,-22%,0%,-1%,x
O=C(CCCc1ccccc1)NCCCN1CCOCC1,-2%,-2%,2%,-8%,-1%
Cc1ccc(-c2onc(C)c2C)cc1S(=O)(=O)N1c2ccccc2CC1C (configuration not stated),u,16µM*,3%,20%,x
O=C(CN1C(=O)NC(c2ccccc2)(c2ccccc2)C1=O)N1CCN(c2ccc(F)cc2)CC1,u,u,3%,x,-29%
c1ccc2nc(-c3nc4ccccc4o3)ccc2c1,14µM*,u,-4%,25%,x
O=[N+]([O-])c1ccc(N=Cc2ccc(Br)c([N+](=O)[O-])c2)cc1,5.2µM*,5.2µM*,8%,21%,-8%
Cc1nnc(SCC(=O)NC2CCCCC2)n1C1CCCCC1,15%,16%,0%,-4%,-1%
O=C(COc1ccccc1Cl)Nc1ccccc1C(=O)N1CCOCC1,-10%,-8%,2%,-29%,-3%
CC(C)(C)C(=O)Nc1sc2c(c1-c1nc3ccccc3[nH]1)CCCC2,u,u,-3%,0%,x
COCC1CCCN(Cc2cn(-c3ccccc3)nc2-c2ccc3c(c2)OCO3)C1 (configuration not stated),-12%,-28%,6%,-1%,1%
CC(C)C[C@@H](CN1CCC[C@@H]1CN1C(=S)NC[C@@H]1Cc1ccc(O)cc1)N1C[C@H](Cc2ccc(O)cc2)N(CC2CCCCCC2)C1=S,18µM*,16µM*,x,x,x
CCN1CCN(Cc2c(O)ccc3c(C)c(-c4ccc(OC)cc4)c(=O)oc23)CC1,u,23µM*,3%,-6%,x
Cn1cc(Br)c(C(=O)NC(=S)N2CCN(c3ccccn3)CC2)n1,u,u,4%,-1%,0%
OC(c1cccnc1)c1nc(/C=C/c2ccc(C(F)(F)F)cc2)cs1 (configuration not stated),21µM*,2.6µM*,x,x,x
SMILES,TDP1 cell CPT,DT40 TDP1 no CPT,TDP1 inh,miR-21 act,uPA generation
CCN1CCc2c(sc(N)c2C(N)=O)C1,u,23µM*,0%,-3%,-7%
OCCCCNCc1ccc(OCc2ccc(Cl)cc2Cl)cc1,21µM*,23µM*,11%,u,1%
COc1ccc(NC(=O)C2CCN(c3nc(-c4ccc(OC)c(OC)c4)no3)CC2)cc1Cl,4.1µM*,u,12%,-18%,x
C/C(=N\NC(=O)c1nn(C)c(C)c1Br)c1ccc(NC(=O)c2ccoc2C)cc1,-18%,-26%,5%,-55%,2%
C=CCNC(=O)NC(=O)COC(=O)CCCSc1nc2ccccc2[nH]1,10%,-16%,5%,0%,x
Cc1cccc(NS(=O)(=O)c2cccc(C(=O)NCC3(N4CCOCC4)CCCCC3)c2)c1,u,u,x,x,-1%
COc1ccccc1NC(=O)Nc1ccc2c(c1)nnn2C,-20%,-20%,6%,-41%,3%
O=C1c2ccccc2C(=O)N1OS(=O)(=O)c1ccccc1,x,x,3%,-5%,x
CN1CCN(S(=O)(=O)c2ccc(N3CCN(C(=O)c4ccccc4)CC3)nc2)CC1,-5%,u,-1%,3%,-5%
CCOc1ccc(C(F)(F)F)cc1NC(=O)COc1ccc(C(F)(F)F)cc1[N+](=O)[O-],-24%,12%,3%,-4%,-6%
COc1cc(O)ccc1C=O,-16%,-1%,4%,-13%,0%
CC(NC(=O)c1cccc(Nc2nc3ccccc3n3nnnc23)c1)c1ccccc1 (configuration not stated),9.2µM*,7.3µM*,6%,-4%,x
CO[C@@H]1CN(C)C(=O)c2cc(NC(=O)NC3CCCCC3)ccc2OC[C@@H](C)N(CCc2ccccc2)C[C@H]1C,23µM*,16µM*,x,x,x
CN1CCc2cc3c(c4c2[C@H]1[C@H](O)c1ccccc1-4)OCO3,18µM*,u,8%,13%,u
Cc1cnc(-n2ncc(C(=O)N(C)CCc3ccccn3)c2-c2cccs2)nc1-c1ccc(F)cc1,-14%[9.04 µM],12µM*,x,x,x
Cc1cc(C)nc(NC(=NCCc2c[nH]c3ccccc23)NC(=O)c2ccco2)n1,21µM*,10µM*,9%,8%,-2%

# Bioassay records: PubChem, National Center for Advancing Translational Sciences (NCATS)
